Test results reported in PubChem BioAssay AID1159580 (chemical genetic matrix, 2015).
Where “and” joins values, the source holds several entries; their conditions need not be identical. Identical values can stand only once. In all, about 5,500 compounds went through this assay and about 2,000 (36%) were called active. Inconclusive results (about 18%) are left out. No stated cut-off is given here; in the data, active means normalized growth mostly below about 0.91 (no sharp cut-off); inconclusive means no clear call, values can overlap the other calls; inactive means mostly above about 0.92. Some of the results follow.

Assay: chemical genetic growth profiling, strain panel (AID 1159580);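 further: tested at 20 µM; growth read once vehicle control cultures reached saturation at 30 °C; 1 = growth at the plate median or of vehicle wells; lower values mean less growth of the strain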
Details: S. cerevisiae deletion strains, growth OD

Measured: normalized growth

C[C@]12CCC3c4ccc(OC(=O)c5ccccc5)cc4CCC3C1CCC2=O (stereo not given in full)
inactive: locus YAL013W, strain DEP1, hits give low values 0.986 | locus YAL021C, strain ccr4, hits give low values 1 | locus YAL026C, strain drs2, hits give low values 0.989 | locus YAL030W, strain snc1, hits give low values 0.99 | locus YBL061C, strain skt5, hits give low values 0.987 | locus YBR009C, strain hhf1, hits give low values 0.972 | locus YBR021W, strain FUR4, hits give low values 0.981 | locus YBR023C, strain chs3, hits give low values 0.984 | locus YBR171W, strain sec66, hits give low values 0.977 | locus YBR229C, strain ROT2, hits give low values 1 | locus YBR231C, strain swc5, hits give low values 0.987 | locus YBR279W, strain paf1, hits give low values 0.988 | locus YCL011C, strain gbp2, hits give low values 0.987 | locus YCL016C, strain dcc1, hits give low values 0.985 | locus YCL029C, strain bik1, hits give low values 0.996 | locus YCL061C, strain MRC1, hits give low values 0.988 | locus YCL069W, strain vba3, hits give low values 0.986 | locus YCR088W, strain abp1, hits give low values 0.984 | locus YDL005C, strain med2, hits give low values 0.987 | locus YDL035C, strain GPR1, hits give low values 0.986 | locus YDL040C, strain nat1, hits give low values 0.993 | locus YDL074C, strain BRE1, hits give low values 0.974 | locus YDL101C, strain DUN1, hits give low values 1 | locus YDL185W, strain tfp1, hits give low values 0.951 | locus YDL192W, strain arf1, hits give low values 1.02 | locus YDR001C, strain nth1, hits give low values 0.986 | locus YDR069C, strain doa4, hits give low values 0.98 | locus YDR101C, strain arx1, hits give low values 0.969 | locus YDR137W, strain rgp1, hits give low values 1 | locus YDR159W, strain sac3, hits give low values 0.968 | locus YDR162C, strain NBP2, hits give low values 1.01 | locus YDR195W, strain ref2 0.934 | locus YDR297W, strain sur2, hits give low values 0.985 | locus YDR318W, strain mcm21, hits give low values 1.02 | locus YDR334W, strain swr1, hits give low values 0.986 | locus YDR335W, strain msn5, hits give low values 0.982 | locus YDR388W, hits give low values 0.992 | locus YDR392W, strain spt3, hits give low values 0.864 | locus YDR502C, strain sam2, hits give low values 1 | locus YEL003W, strain gim4, hits give low values 0.977 | locus YEL037C, strain rad23, hits give low values 0.98 | locus YEL061C, strain CIN8 (second series), hits give low values 0.981 | locus YEL061C, strain CIN8, hits give low values 1 | locus YER015W, strain faa2, hits give low values 0.991 | locus YER016W, strain bim1, hits give low values 0.969 | locus YER110C, hits give low values 0.982 | locus YER111C, strain swi4, hits give low values 0.974 | locus YER155C, strain BEM2 (second series), hits give low values 0.974 | locus YER155C, strain BEM2, hits give low values 0.996 | locus YER167W, strain BCK2, hits give low values 1.01 | locus YFR010W, strain ubp6, hits give low values 0.993 | locus YGL078C, strain dbp3, hits give low values 1.01 | locus YGL086W, strain mad1, hits give low values 0.972 | locus YGL167C, strain pmr1, hits give low values 0.965 | locus YGL173C, strain kem1, hits give low values 0.988 | locus YGL227W, strain vid30, hits give low values 0.986 | locus YGL240W, strain doc1, hits give low values 0.99 | locus YGL248W, strain PDE1, hits give low values 1.02 | locus YGL253W, strain hxk2, hits give low values 0.976 | locus YGR135W, strain pre9, hits give low values 1.03 | locus YGR252W, strain gcn5, hits give low values 1.2 | locus YHR013C, strain ard1, hits give low values 0.939 | locus YHR027C, strain rpn1, hits give low values 0.996 | locus YHR030C, strain SLT2, hits give low values 0.991 and 1.06 | locus YHR079C, strain IRE1 (second series), hits give low values 0.997 | locus YHR079C, strain IRE1, hits give low values 1.07 | locus YHR094C, strain hxt1, hits give low values 0.999 | locus YHR129C, strain ARP1, hits give low values 0.997 | locus YHR142W, strain chs7, hits give low values 0.996 | locus YHR200W, strain rpn10, hits give low values 0.994 | locus YIL066C, strain RNR3, hits give low values 1 | locus YIL073C, strain SPO22, hits give low values 0.933 | locus YIL125W, strain kgd1, hits give low values 1 | locus YIR030C, strain dcg1, hits give low values 1.01 | locus YJL092W, strain hpr5, hits give low values 0.98 | locus YJL095W, strain BCK1 (second series), hits give low values 0.992 | locus YJL095W, strain BCK1, hits give low values 1.05 and 1.07 | locus YJL115W, strain asf1, hits give low values 0.995 | locus YJL129C, strain trk1, hits give low values 0.979 | locus YJL134W, strain LCB3, hits give low values 0.987 | locus YJL154C, strain vps35, hits give low values 0.986 | locus YJL164C, strain tpk1, hits give low values 0.977 | locus YJL166W, strain qcr8, hits give low values 0.983 | locus YJL168C, strain set2, hits give low values 0.996 | locus YJL187C, strain SWE1 (second series), hits give low values 1.01 | locus YJL187C, strain SWE1, hits give low values 0.996 | locus YJR043C, strain POL32, hits give low values 1.01 | locus YJR066W, strain TOR1, hits give low values 1.01 | locus YJR075W, strain HOC1, hits give low values 0.998 | locus YKL009W, strain mrt4, hits give low values 0.977 | locus YKL068W, hits give low values 0.975 | locus YKL085W, strain MDH1 (second series), hits give low values 1.01 | locus YKL085W, strain MDH1, hits give low values 1.01 | locus YKL160W, strain elf1, hits give low values 1.01 | locus YKR001C, strain vps1, hits give low values 0.993 | locus YKR026C, strain gcn3, hits give low values 0.978 | locus YKR091W, strain srl3, hits give low values 0.986 | locus YLL001W, strain dnm1, hits give low values 0.998 | locus YLL026W, hits give low values 0.984 | locus YLL041C, strain sdh2, hits give low values 0.989 | locus YLR027C, strain aat2, hits give low values 0.998 | locus YLR039C, strain RIC1, hits give low values 1.01 | locus YLR058C, strain SHM2, hits give low values 1.01 | locus YLR102C, strain apc9, hits give low values 0.993 | locus YLR113W, strain HOG1, hits give low values 1 | locus YLR221C, strain rsa3, hits give low values 1.01 | locus YLR258W, strain gsy2, hits give low values 0.971 | locus YLR262C, strain YPT6 (second series), hits give low values 0.94 | locus YLR262C, strain YPT6, hits give low values 0.959 | locus YLR268W, strain sec22, hits give low values 0.972 | locus YLR320W, strain mms22, hits give low values 0.98 | locus YLR330W, strain CHS5, hits give low values 0.984 | locus YLR342W, strain FKS1 (second series), hits give low values 1.01 | locus YLR342W, strain FKS1, hits give low values 0.979 | locus YLR357W, strain rsc2, hits give low values 0.947 | locus YLR370C, strain arc18, hits give low values 0.99 | locus YLR371W, strain rom2, hits give low values 1 | locus YLR384C, strain iki3, hits give low values 0.985 | locus YLR418C, strain cdc73, hits give low values 1.07 | locus YML016C, strain PPZ1, hits give low values 0.998 | locus YML032C, strain rad52, hits give low values 1.03 | locus YML120C, strain ndi1, hits give low values 0.986 | locus YML124C, strain tub3, hits give low values 1.01 | locus YMR058W, strain fet3, hits give low values 0.985 | locus YMR078C, strain ctf18, hits give low values 1.01 | locus YMR125W, strain sto1, hits give low values 0.978 | locus YMR129W, hits give low values 0.969 | locus YMR205C, strain PFK2, hits give low values 0.949 | locus YMR223W, strain ubp8, hits give low values 1.04 | locus YMR231W, strain pep5, hits give low values 0.979 | locus YMR263W, strain SAP30, hits give low values 0.997 | locus YMR307W, strain GAS1, hits give low values 1.22 | locus YNL067W, strain RPL9B, hits give low values 1.02 | locus YNL071W, strain lat1, hits give low values 0.993 | locus YNL128W, strain TEP1, hits give low values 0.971 | locus YNL153C, strain GIM3, hits give low values 1.02 | locus YNL183C, strain NPR1, hits give low values 1.01 | locus YNL209W, strain ssb2, hits give low values 0.989 | locus YNL233W, strain BNI4, hits give low values 1.01 | locus YNL248C, strain rpa49, hits give low values 1.01 | locus YNL250W, strain rad50, hits give low values 0.96 | locus YNL271C, strain bni1, hits give low values 1.02 | locus YNL298W, strain CLA4, hits give low values 1.01 | locus YNL307C, strain MCK1, hits give low values 0.996 | locus YNL322C, strain KRE1 (second series), hits give low values 0.994 | locus YNR049C, strain mso1, hits give low values 0.98 | locus YNR052C, strain pop2, hits give low values 1.02 | locus YOL012C, strain htz1 1.22 | locus YOL147C, strain pex11, hits give low values 0.998 | locus YOR001W, strain rrp6, hits give low values 1.01 | locus YOR061W, strain CKA2, hits give low values 1.01 | locus YOR069W, strain VPS5, hits give low values 0.993 | locus YOR070C, strain gyp1, hits give low values 0.984 | locus YOR080W, strain dia2, hits give low values 0.983 | locus YOR083W, strain WHI5, hits give low values 1.03 | locus YOR106W, strain vam3, hits give low values 1.04 | locus YOR136W, strain idh2, hits give low values 0.992 | locus YOR144C, strain elg1, hits give low values 0.998 | locus YOR184W, strain ser1, hits give low values 0.975 | locus YOR231W, strain MKK1, hits give low values 1.08 | locus YOR265W, strain rbl2, hits give low values 0.989 | locus YOR270C, strain vph1, hits give low values 0.99 | locus YOR290C, strain snf2, hits give low values 0.912 | locus YOR316C, strain cot1, hits give low values 0.993 | locus YPL051W, strain arl3, hits give low values 1.02 | locus YPL078C, strain atp4, hits give low values 0.998 | locus YPL106C, strain sse1, hits give low values 0.972 | locus YPL240C, strain hsp82, hits give low values 0.997 | locus YPL241C, strain CIN2, hits give low values 0.999 | locus YPL256C, strain CLN2, hits give low values 1.12 | locus YPR119W, strain clb2, hits give low values 1.01 | locus YPR141C, strain kar3, hits give low values 1.01 | locus YPR163C, strain tif3, hits give low values 1 | locus YPR167C, strain met16, hits give low values 1.01 | strain wtn01, hits give low values 0.983
